From PubChem
PLK1 PBD inh = qHTS for Inhibitors of PLK1-PDB (polo-like kinase 1 - polo-box domain): Primary Screen. hit rate 2.8% among 360,000. Potency, µM, for inactives: max response, negative = inhibition, actives largely listed as inhibitors. AID 720504, 2013. Plk1 PBD binding of FITC phosphopeptide, fluorescence polarization. Serine/threonine-protein kinase PLK1 (Homo sapiens), P53350; note: potency is the fitted concentration of half-maximal effect; series mostly up to about 57 µM; % is set by controls: 0 for no effect and ±100 for the full control effect; nearly all actives have a fitted effect of over 65% in size
PI5P4K alpha inh = qHTS for Inhibitors of phosphatidylinositol 5-phosphate 4-kinase (PI5P4K) | hit rate 1.2% among 330,000 | max response, % | Phosphatidylinositol 5-phosphate 4-kinase type-2 alpha (Homo sapiens), P48426 | PI5P4Kalpha enzyme, ADP-Glo luminescence, 60 min; hits give low values; active = max response of -50% or lower; inconclusive = between -30% and -50%; inactive = -30% or higher; note: value at the top dose of about 77 µM; % is set by controls: 0 for no effect and ±100 for the full control effect
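Luminescence from ADP-Glo served as readout of PI5P4Kalpha activity in a qHTS format. Reaction: enzyme, substrate, compound, ATP at 5 microM final, 60 min at RT.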
BAZ2B block = qHTS Assay for Inhibitors of BAZ2B; Bromodomain adjacent to zinc finger domain protein 2B (Homo sapiens), Q9UIF8; AlphaScreen BAZ2B-H3K14Ac peptide displacement; Potency, µM (highest dose often 114 µM), inactives show at the top dose activity change, negative = inhibition, hits mostly inhibitors; AID 504333, 2011; hit rate 4.4% among 360,000; note: potency is the fitted concentration of half-maximal effect; % is set by controls: 0 for no effect and ±100 for the full control effect; nearly all actives have a fitted effect of over 60% in size
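BAZ2B 50 nM plus b-H3(5-23)K14Ac 50 nM, PBS pH 7.4/0.01% Tween-20, 30 min RT; compound added (max 110 uM), 30 min RT; streptavidin donor/Ni-chelate acceptor beads 10 ug/mL final, 20 min dark; AlphaScreen read.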
JMJD2A Tudor = qHTS Assay for Inhibitors of JMJD2A-Tudor Domain. Lysine-specific demethylase 4A (Homo sapiens), O75164. Potency, µM (highest dose often 114 µM), without a hit: at the top dose activity change, negative = inhibition, most hits filed as inhibitors. AID 504339, 2011. hit rate 4.4% among 390,000. AlphaScreen JMJD2A-Tudor / H3K4me3 peptide binding; note: potency is the fitted concentration of half-maximal effect; % is set by controls: 0 for no effect and ±100 for the full control effect; nearly all actives have a fitted effect of over 50% in size
G9a block = qHTS Assay for Inhibitors of Histone Lysine Methyltransferase G9a; Potency, µM (series often up to 102 µM), for the others: at the top dose activity, negative = inhibition, actives largely listed as inhibitors; hit rate 8.8% among 350,000; G9a H3K9 monomethylation, AlphaScreen, 2 h; AID 504332, 2011; Histone-lysine N-methyltransferase EHMT2 (Homo sapiens), Q96KQ7; note: potency is the fitted concentration of half-maximal effect; % is set by controls: 0 for no effect and ±100 for the full control effect; nearly all actives have a fitted effect of over 75% in size
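AlphaScreen detection with an anti-monomethyl H3K9 antibody quantified product after a 2 h room-temperature reaction containing 500 nM biotinylated H3K9 peptide, 20 µM SAM and 20 nM enzyme, which had been preincubated 15 min with compound.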
HP1b chromo inh = HTS for Inhibitors of HP1-beta Chromodomain Interactions with Methylated Histone Tails; Chromobox protein homolog 1 (Homo sapiens), P83916; AlphaScreen HP1-beta / biotin-H3K9me3 peptide binding; Potency, µM (series often up to 114 µM), inactives show top-dose activity change, negative = inhibition, usual class: inhibitors; hit rate 0.56% among 390,000; AID 540317, 2011; note: potency is the fitted concentration of half-maximal effect; nearly all actives have a fitted effect of over 70% in size
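HP1-beta protein (50 nM final) preincubated 30 min at room temperature with biotinylated H3(1-18)K9me3 peptide (50 nM) in PBS pH 7.4, 0.01% Tween-20, then compound added for 30 min. AlphaScreen streptavidin donor/nickel chelate acceptor beads (10 ug/mL final), 30 min dark, luminescence read.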
An asterisk follows results filed as active; [ ] = dose if it differs, or a comment. This is a sample that favours compounds with a hit; in the whole collection about 12% have one here. Unless noted, calls come from the whole dose curve; as a rule, active = well fitted curve in the direction sought with a large enough effect; inconclusive = small, poorly fitted or top-dose-only effect, or another doubt; inactive = no such curve, though single readings can be large; an effect the other way counts as inactive or inconclusive.

COC(=O)c1ccccc1NC(=O)c1nn(C)c2c1COc1ccccc1-2 was read as BAZ2B block inconclusive, JMJD2A Tudor -5%, G9a block -34%[59 µM] and HP1b chromo inh 43%.
Screening O=C(CCS(=O)(=O)c1ccccc1)Nc1nc2cc3c(cc2s1)OCO3 returned PLK1 PBD inh -9%, PI5P4K alpha inh 7, BAZ2B block 71µM*, JMJD2A Tudor -6%, G9a block inconclusive and HP1b chromo inh 38%.
S=C(NCCc1ccccc1)NCCc1ccccc1 was read as PLK1 PBD inh -7%, PI5P4K alpha inh 5, BAZ2B block -7%, JMJD2A Tudor -20%, G9a block -1%[59 µM] and HP1b chromo inh 11%.
CC(C)(C)C(=O)O/N=C1/C(=O)N(c2ccccc2)c2ccccc21 was read as PLK1 PBD inh -23%, PI5P4K alpha inh -9, BAZ2B block -3%[57.1 µM], JMJD2A Tudor inconclusive, G9a block 22% and HP1b chromo inh 10%.
`COc1ccc(-c2cn3nc(N4CCCC(C(=O)Nc5ccc(C)c(C)c5)C4)sc3n2)cc1` (stereo not drawn) gave BAZ2B block -1%, JMJD2A Tudor -29%, G9a block -33%[59 µM] and HP1b chromo inh -13%.
Screening COc1cccc(NC(=O)Cn2c(=O)n(CC(=O)NCCc3ccccc3)c(=O)c3sccc32)c1 returned BAZ2B block -8%, JMJD2A Tudor -7%, G9a block 10%[59 µM] and HP1b chromo inh 37%.
`COc1ccc(NS(=O)(=O)c2cccc(C(=O)N3CCN(Cc4ccc5c(c4)OCO5)CC3)c2)cc1` gave PLK1 PBD inh 1%, PI5P4K alpha inh -6, BAZ2B block -23%, JMJD2A Tudor -20%, G9a block inconclusive and HP1b chromo inh 19%.
O=C(c1c[nH]c2ccccc12)C(O)C(c1ccccc1)N1CCOCC1 (stereo not drawn) was read as PLK1 PBD inh -9%, PI5P4K alpha inh -3, BAZ2B block 5%, JMJD2A Tudor -4%, G9a block 25%[59 µM] and HP1b chromo inh 12%.
For Cc1ccc(-c2cc3c(nn2)-c2ccccc2C3=O)cc1 the results were PLK1 PBD inh inconclusive, PI5P4K alpha inh inconclusive, BAZ2B block inconclusive, JMJD2A Tudor -17%[11.4 µM] and HP1b chromo inh -2%.
`O=C(NCc1ccccc1)c1ccc2c(c1)CCN2S(=O)(=O)c1ccc(Cl)cc1` gave BAZ2B block -11%, JMJD2A Tudor -10%, G9a block 3%[59 µM] and HP1b chromo inh 33%.
Screening COc1cc(C(=O)O/N=C2\C=CC(=O)C(C)=C2)cc(OC)c1OC returned PLK1 PBD inh 21µM*, BAZ2B block -33%, JMJD2A Tudor -20%, G9a block 14µM* and HP1b chromo inh 22%.
Cc1ccc(S(=O)(=O)N2CCN(C(=O)CN3C(=O)NC4(CCOc5ccccc54)C3=O)CC2)cc1 (stereo not drawn) was read as PLK1 PBD inh -2%, PI5P4K alpha inh -6, BAZ2B block 1%, JMJD2A Tudor -7%, G9a block 56µM* and HP1b chromo inh 33%.
`Cn1c(-c2ccccc2)cnc1N` gave PLK1 PBD inh -10%, PI5P4K alpha inh -4, BAZ2B block inconclusive, JMJD2A Tudor inconclusive, G9a block 14% and HP1b chromo inh 24%.
`CCC1=Nc2cc(C(=O)NCc3ccco3)ccc2Sc2ccccc21` gave PLK1 PBD inh -16%, PI5P4K alpha inh -20, BAZ2B block inconclusive, JMJD2A Tudor inconclusive, G9a block inconclusive and HP1b chromo inh -10%.
Screening CCOC(=O)CN1NC2(CCCC(C)C2)NC1=S (stereo not drawn) returned PLK1 PBD inh -3%, BAZ2B block -4%, JMJD2A Tudor 50µM*, G9a block 10µM* and HP1b chromo inh 38%.
Screening c1ccc(CSc2nnc(-c3ccco3)n2Cc2ccco2)cc1 returned PLK1 PBD inh -3%, PI5P4K alpha inh 7, BAZ2B block inconclusive, JMJD2A Tudor -32%, G9a block 50µM* and HP1b chromo inh -1%.
For COc1cc2[nH]c(=S)nc(NC3CCCC3)c2cc1OC the results were BAZ2B block -35% and G9a block 32µM*.
For CCn1nc(C(=O)OCC(=O)NC(C)C)c2ccccc2c1=O the results were PLK1 PBD inh 19µM*, PI5P4K alpha inh -22, BAZ2B block -4%, JMJD2A Tudor inconclusive, G9a block -4% and HP1b chromo inh -11%.
For CCOc1ccccc1CNC(=O)CCCn1c(=O)c2cccn2c2ccc(F)cc21 the results were BAZ2B block 0%, JMJD2A Tudor -6%, G9a block -4%[59 µM] and HP1b chromo inh 22%.
C#CCOCCOCCOCCNc1nc(N2CCOCC2)nc(N2CCN(C(=O)[C@H](CCCCN)n3cc(CCC(=O)O)nn3)CC2)n1 was read as PLK1 PBD inh 0%, PI5P4K alpha inh -6, JMJD2A Tudor -10% and HP1b chromo inh 23%.
For COc1ccc(-c2n[nH]c(=S)n2/N=C/C=C/c2ccccc2OC)cc1 the results were PLK1 PBD inh -22%, PI5P4K alpha inh 0, BAZ2B block -2%, JMJD2A Tudor 79µM*, G9a block 1.3µM* and HP1b chromo inh 6%.
For CCN(c1ccccc1)S(=O)(=O)c1ccc(Cl)c(NC(=O)CN(C)Cc2cccc(F)c2)c1 the results were PLK1 PBD inh 1%, PI5P4K alpha inh 3, JMJD2A Tudor 1% and HP1b chromo inh 34%.
For O=C(c1ccccc1)c1nn(-c2ccccc2)c2nnc(Cc3ccccc3)c(=O)n12 the results were PLK1 PBD inh -4%, BAZ2B block -25%, JMJD2A Tudor inconclusive, G9a block 10µM* and HP1b chromo inh 8%.
Screening Cc1sc2ncnc(N3CCC(C(=O)Nc4ccc(Cl)cc4Cl)CC3)c2c1C returned PLK1 PBD inh -6%, PI5P4K alpha inh 10, BAZ2B block -2%, JMJD2A Tudor -10%, G9a block 56µM* and HP1b chromo inh 19%.
For CCn1c2ccccc2c2nnc(SCCN3CCOCC3)nc21 the results were PLK1 PBD inh -21%, PI5P4K alpha inh -8, BAZ2B block 6%, JMJD2A Tudor -9%, G9a block 0%[0.501 µM] and HP1b chromo inh 40%.
For CC(C)N(C(=O)[C@H]1CC(CC(=O)NC(C)(C)C)C(=O)N2CCc3c([nH]c4ccccc34)[C@]12C)C(C)C (stereo partly drawn) the results were PLK1 PBD inh -14%, PI5P4K alpha inh -1, JMJD2A Tudor -21% and HP1b chromo inh 6%.
`Cc1cc(C)c(SSc2nnnn2-c2ccccc2)c(C)c1` gave PLK1 PBD inh 3µM* and PI5P4K alpha inh -80*.
`Cc1cc2c(s1)c1cnn(Cc3c(F)cccc3C(F)(F)F)c(=O)c1n2C` gave JMJD2A Tudor -16%.
